# Assay results from PubChem BioAssay AID2283221 (EPA ToxCast).
# Results filed as inconclusive are left out. Activity calls are given as the source filed them. How the source made its calls: active means hit-call score of the fitted dose curve at least 0.9, where 1 is the maximum; inconclusive means response in the unintended direction; inactive means score below 0.9.
# Molecular target: human Spleen Associated Tyrosine Kinase (Syk), SYK (gene 6850) (UniProt P43405)
# Experiment: NVS_ENZ_hSyk: NovaScreen (NVS) Enzymatic Assay for human Spleen Associated Tyrosine Kinase (Syk)
# Procedure: NVS_ENZ_hSyk is a biochemical, single-readout assay that uses extracted gene-proteins in a cell-free assay. Measurements were taken 1 hour after chemical dosing in a 96-well plate.NVS_ENZ_hSyk is one of one assay component(s) measured or calculated from the NVS_ENZ_hSyk assay. It is designed to make measurements of enzyme activity, a form of enzyme reporter, as detected with fluorescence intensity signals by Fluorescence and electrophoretic mobility shift technology.Data from the assay component NVS_ENZ_hSyk was analyzed into 1 assay endpoint. This assay endpoint, NVS_ENZ_hSyk, was analyzed in the positive analysis fitting direction relative to DMSO as the negative control and baseline of activity. Using a type of enzyme reporter, loss-of-signal activity can be used to understand changes in the enzymatic activity as they relate to the gene SYK. Furthermore, this assay endpoint can be referred to as a primary readout, because this assay has produced […] where this one serves a enzymatic activity function. To generalize the intended target to other relatable targets, this assay endpoint is annotated to the kinase intended target family, where the subfamily is non-receptor tyrosine kinase.
# Binding assays used specific radioligands (tritiated, iodinated) with non-radioactive competitive displacement ligands in agonist or antagonist protocols (as indicated) and various reference compounds and inhibitors to titrate specific binding to receptors and transporters. Most enzyme assays (CYPs, kinases, phosphatases, proteases, HDACs) used recombinant protein and specific substrates (fluorescence mostly, some colorimetric and radioactive) and inhibitors, followed by a biochemical separation of substrate and product. All assays for the biochemical HTS were initially run in duplicate at a single concentration (10 uM for CYP450 assays and 25 uM for all others). Assay-chemical combinations meeting a pre-defined threshold (e.g., 30% inhibition and other criteria defined below) were then run in singleton concentration-response format with maximum concentration of 20 uM for CYPs and 50 uM for all others. Each assay was run with positive and negative controls, and concurrent controls on every plate. The follow-up (secondary) screen tested active chemical-pairs in concentration series, as well as a few additional assays not tested in the primary screen, some selected negative inactives, and several cases re-run in the concentration series for confirmatory purposes.
SMILES,AC50,outcome
O=C(O)C1(C(=O)Nc2ccc(Cl)cc2Cl)CC1,15.4 µM (active),
CCNc1nc(Cl)nc(NC(C)C)n1,,inactive
S=C(S)NCCNC(=S)S.[Mn+2].[S-]C([S-])=NCCN=C([S-])[S-].[Zn+2],9.71 µM (active),
CNc1cnn(-c2cccc(C(F)(F)F)c2)c(=O)c1Cl,,inactive
CC[C@H](C)[C@H]1O[C@]2(C=C[C@@H]1C)C[C@@H]1C[C@@H](C/C=C(\C)[C@@H](O[C@H]3C[C@H](OC)[C@@H](O[C@H]4C[C@H](OC)[C@@H](NC)[C@H](C)O4)[C@H](C)O3)[C@@H](C)/C=C/C=C3\CO[C@@H]4[C@H](O)C(C)=C[C@@H](C(=O)O1)[C@]34O)O2,,inactive
CCOCN(C(=O)CCl)c1c(C)cccc1CC,,inactive
COP(N)(=O)SC (configuration not stated),,inactive
